The panel holds about 83,000 compounds, 20% with a hit somewhere; the sample as a whole holds those more often.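 The test compound was applied at a single concentration to cells in 96-well plates for 48 hours, and percent growth was recorded.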 Values without a mark were called inactive. The source made the active and inactive calls. The calls were made as follows: active = growth percent below 10; inactive = the rest.
Key:
Experiment in all cases: NCI-60 one-dose screen, 48 h (100 = growth as untreated, 0 = no growth, -100 = all killed)
Conditions in all cases: 10 µM unless noted
DU-145 prostate = test system: DU-145 prostate
K-562 leukemia = test system: K-562 leukemia
MALME-3M melanoma = test system: MALME-3M melanoma
MDA-MB-231 breast = test system: MDA-MB-231 breast
RXF 393 renal = test system: RXF 393 renal
SF-268 CNS = test system: SF-268 CNS
SF-295 CNS = test system: SF-295 CNS
UACC-257 melanoma = test system: UACC-257 melanoma
M14 melanoma = test system: M14 melanoma
HCT-15 colon = test system: HCT-15 colon
HT29 colon = test system: HT29 colon
SNB-75 CNS = test system: SNB-75 CNS
SNB-19 CNS = test system: SNB-19 CNS
U251 CNS = test system: U251 CNS
PC-3 prostate = test system: PC-3 prostate
SK-MEL-5 melanoma = test system: SK-MEL-5 melanoma
UACC-62 melanoma = test system: UACC-62 melanoma
LOX IMVI melanoma = test system: LOX IMVI melanoma
SK-MEL-28 melanoma = test system: SK-MEL-28 melanoma

SMILES	growth (DU-145 prostate)	growth (K-562 leukemia)	growth (MALME-3M melanoma) [%]	growth (MDA-MB-231 breast)	growth (RXF 393 renal)	growth (SF-268 CNS)	growth (SF-295 CNS) [%]	growth (UACC-257 melanoma) [%]	growth (M14 melanoma)	growth (HCT-15 colon)	growth (HT29 colon)	growth (SNB-75 CNS) [%]	growth (SNB-19 CNS)	growth (U251 CNS)	growth (PC-3 prostate)	growth (SK-MEL-5 melanoma)	growth (UACC-62 melanoma)	growth (LOX IMVI melanoma)	growth (SK-MEL-28 melanoma)
O=C(/C=C/c1ccc(Cl)cc1)/C=C/c1cc2ccccc2[nH]c1=O	79.3%	10.1%	14.3	63.8%	38.3%	45.2%	102	88.9	60.3%	69%	-0.317% (active)	68.8	83.4%	11.7%	48.8%	75.2%	52.9%	-44.5% (active)	76.1%
COc1ccc2nc3cc(Cl)ccc3c(NCCNCC(O)CO)c2c1 (configuration not stated)	31.6%	10.8%	28.7	20%	9.56% (active)	28.8%	45.6	32.5	28%	73.4%	6.37% (active)	42.1	35.7%	17.3%	21.4%	35.3%	11%	-55.2% (active)	30.8%
Nc1ccc2c(c1)C(=O)NC2=O	110%	100%	90.5	101%	115%	92.5%	101	98.6	99.4%	98.5%	90.7%	75.8	93.5%	96%	121%	105%	89.7%	97.8%	99.8%
C[C@@H]1CCC2=C(CCC[C@]2(C)C(=O)O)[C@@]1(C)CCc1ccoc1	108%	116%	110	90%	105%	95.1%	102	82.9	103%	102%	86.9%	95.7	92.9%	85.4%	87.4%	95.4%	85.3%	98.4%	115%
COc1ccc(CN2C(=O)/C(=C\c3cc(OC)c(OC)c(OC)c3)c3cc(OC)ccc32)cc1	7.67% (active)	1.94% (active)	36.4	11.1%	-53% (active)	7.98% (active)	39.7	25.7	-28% (active)	-36.6% (active)	-25.3% (active)	28.3	59.8%	-48% (active)	28.9%	1.57% (active)	-10.4% (active)	-71.8% (active)	-31.8% (active)
Oc1ccc2c(=S)cc(-c3ccc(Br)cc3)oc2c1O	25.5%	20.7%	38.3	3.73% (active)	33.4%	9.4% (active)	100	67.5	12.3%	8.03% (active)	63.9%	71.4	6.8% (active)	-7.83% (active)	-2.05% (active)	10.9%	8.09% (active)	1.22% (active)	51.4%
O=C1CC(c2nc3ccccc3[nH]2)CN1C1CCCCC1 (configuration not stated)	110%	102%	103	102%	111%	101%	97.3	101	104%	105%	102%	90.1	110%	99.7%	93.3%	101%	104%	93.9%	112%
CCOC(=O)C12CCCC1=CC(=O)CC2 (configuration not stated)	116%	89%	108	111%	113%	103%	115	94.4	112%	106%	131%	89.1	99.9%	105%	94.8%	103%	102%	100%	106%

Reference: PubChem BioAssay (NCI)
